Compounds with a hit are over-represented: about 4% of the library has one in this group of screens.
EBV LMP1 NFkB – inhibitors of Epstein-Barr LMP1-induced NF-kappaB reporter; LMP1-induced NF-kappaB luciferase reporter cells, luminescence; inhibition, % at 12.5 µM; 350,000 compounds, 0.69% hits; in the data active = inhibition above about 41%; inconclusive = no clear call, values can overlap the other calls;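 also: 0% = neutral control wells and 100% = reference inhibitor control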
MITF TRPM1 inh – MITF TRPM1 promoter inhibition in SK-MEL-5 cells; AID 488899; inhibition, % at 12.5 µM; 330,000 compounds, 0.83% hits; SK-MEL-5 TRPM1 promoter luciferase, 24 h;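 active = mean inhibition across replicates of 60% or more, whatever share of single replicates reaches that level; inconclusive = some that reach 60%, reason not given; inactive = mean inhibition across replicates below 60%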
HIF-2a inh – blocks HIF-2a reporter activity | AID 624352 | 360,000 compounds, 0.72% hits | 786-0 RCC cells HIF-2a reporter, luciferase luminescence, overnight | inhibition, % at 18.8 µM;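 active = inhibition of the luminescence signal of 40% or more relative to plate controls, in a single-dose primary screen at 18.75 µM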
TWEAK-Fn14 inh – inhibitors of TWEAK-Fn14 interaction signaling | TWEAK-stimulated Fn14 reporter cells, luciferase luminescence, 8 h | inhibition, % at 10 µM | 360,000 compounds, 2% hits; in the data active = inhibition above about 50%
Peg3 promoter – Peg3 promoter activity inhibition. HeLa PEG-Prom luciferase reporter, luminescence, overnight. 360,000 compounds, 1.7% hits. inhibition, % at 20 µM. AID 588405;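 active = inhibition of at least 50% at 20 µM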
TROY signal inh – inhibitors of TROY-dependent NF-kB signaling. 360,000 compounds, 0.98% hits. Q293 LMP1-TROYcd NF-kB luciferase reporter, 4 h. inhibition, % at 10 µM;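 active = compounds whose plate-normalised and pattern-corrected inhibition of the luciferase reporter signal at the single screening dose is 50% or more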
An asterisk follows results filed as active; ? = inconclusive; · = not tested or not shown; ! = not confirmed by another sample.

SMILES | EBV LMP1 NFkB | MITF TRPM1 inh | HIF-2a inh | TWEAK-Fn14 inh | Peg3 promoter | TROY signal inh
O=C(NCCOc1ccc(F)cc1)c1ccccc1SCc1ccccc1 | 14 | -1 | 16 | 19 | 60* | 0
O=[N+]([O-])c1cnc2ccccc2c1 | -3 | 10 | -16 | 0 | 14 | -3
COc1ccc(C(=O)N[C@H](C(=O)Nc2nc3ccccc3[nH]2)C(C)C)cc1 | 10 | 1 | -186 | 15 | -183 | -2
CN1CCN(c2ccc(CNC(=O)c3cccc4c(-c5ccc(F)c(F)c5)coc34)cc2)CC1 | · | · | -46 | -141 | 73* | -48
Cc1ccsc1/C=N\NC(=O)c1ccc2c(c1)OCO2 | 5 | -37 | -138 | 21 | -219 | -15
CC(=O)C1=CCC(c2ccc(Cl)cc2)N(S(=O)(=O)c2ccc(C)cc2)C1 (stereo not given) | · | · | -18 | 8 | -3 | 7
O=S(=O)(Nc1nc2ccccc2nc1N1CCc2ccccc2C1)c1ccc(Cl)cc1 | -3 | -7 | -119 | 72* | -114 | 24
CCc1nc(N2CCN(C(=O)c3ccccc3)CC2)c2c3c(sc2n1)CCCC3 | 7 | 6 | 17 | 28 | 31 | 32
CCN(Cc1ccccc1)S(=O)(=O)c1ccc(C(=O)N(CCCN(C)C)c2nc3cc(C)cc(C)c3s2)cc1 | -7 | 90* | -1 | -2 | 100* | -33
COc1ccc(/C=C\C(=O)O[C@@H]2C(O)C(O[C@@H]3OC(C)[C@H](O[C@@H]4OCC(O[C@H]5O[C@H](CO)[C@@H](O)C(O)C5O)C(O)C4O)C(O)C3O)[C@H](OC(=O)[C@]34CCC(C)(C)C[C@@H]3C3=CCC5[C@@]6(C)CC(O)C(O[C@@H]7OC(CO)C(O)[C@H](O)[C@H]7O)[C@@](C)(C(=O)O)C6CC[C@@]5(C)[C@]3(CO)CC4)O[C@H]2C)cc1 (stereo not given in full) | -79 | 68* | 34 | 3 | 51* | -8
COC(=O)C1=C(C)NC(C)=C([N+](=O)[O-])C1c1ccccc1C(F)(F)F (stereo not given) | 55*! | 1 | 0 | 2 | 4 | -9
CN1CCN(C(=O)C2=C[C@@H](C(C)(C)C)C[C@@H](OCc3ccc(CO)cc3)O2)CC1 | 55* | 2 | 5 | 3 | 6 | -26
COCCNC(=O)C1(C)Cc2c(-c3ccc(N(C)C)cc3)ccnc2O1 (stereo not given) | · | · | 10 | 18 | 9 | 2
CC(=O)c1cccc(NC(=O)C2Cc3c(-c4ccccc4Oc4ccccc4)ccnc3O2)c1 (stereo not given) | · | · | 18 | 51* | -20 | 48
O=C1N=C(N2CCCCC2)S/C1=C\c1ccc(Br)cc1 | 10 | -54 | -135 | -19 | -66 | -33
On1ccccc1=S | -23 | 75* | 11 | 106* | 100* | 69*
COC[C@@H]1CCCN1[C@H]1CS(=O)(=O)N[C@@H]1COCc1ccccc1 | · | · | -1 | -15 | 1 | -4
O=[N+]([O-])c1cccc(NC(=S)Nc2nc(-c3ccccc3Cl)cs2)c1 | 24 | 18 | -109 | 56* | -35 | 40
COc1ccc(Cl)cc1S(=O)(=O)NCc1cccnc1 | 3 | 3 | 19 | -9 | -1 | 5
CCC(CC)C(=O)N(C)c1c(C)nc2c(OCc3ccc(F)c(F)c3)cccn12 | · | · | 5 | 10 | -6 | 18
N#Cc1cc2cc(Cl)ccc2[nH]c1=O | · | · | 10 | 2 | · | -12
O=C(NCCCO)/C(=C/c1ccc(-c2cccc([N+](=O)[O-])c2)o1)NC(=O)c1ccccc1 | -1 | 3 | 5 | -13 | 11 | -5
O=c1oc(-c2ccc(O)c(O)c2)cc2cccc(O)c12 | -43 | -34 | -205 | -52 | -281 | -58
CC1=C(C(=O)OCC(C)C)C(c2ccccc2Cl)NC(=O)N1C (stereo not given) | -5 | 8 | -24 | -24 | -1 | -11
O=C(NC1CCCCC1)c1nc(C2CCNCC2)oc1-c1ccccc1 | · | · | -5 | -8 | 4 | 12
SMILES | EBV LMP1 NFkB | MITF TRPM1 inh | HIF-2a inh | TWEAK-Fn14 inh | Peg3 promoter | TROY signal inh
COc1ccc(Cc2nnc(NC(=O)c3c(-c4ccccc4)noc3C)s2)cc1OC | 9 | 11 | 14 | 1 | -12 | -4
O=S(=O)(O)c1ccc(O)c2cc(Nc3ccccc3)ccc12 | 15 | 6 | 3 | 79* | 17 | -3
NCCCN1CCOCC1 | 6 | -2 | 1 | 5 | 13 | 4
COc1ccccc1Nc1ccc2nonc2c1[N+](=O)[O-] | 8 | · | 19 | 89* | 12 | -25
COc1ccc(-c2cccc(NC(=O)c3ccco3)c2)nn1 | 4 | 0 | -5 | 4 | 16 | -9
COc1ccc(-c2nn(CCC(=O)O)cc2/C=C/C(=O)O)cc1[N+](=O)[O-] | 1 | 1 | 14 | -3 | 2 | 65*
Cc1cc(NC(=O)CSc2nnc(-c3ccco3)n2C)no1 | 71* | -5 | 1 | -6 | 1 | -4
Cc1c([N+](=O)[O-])c2ccc(O)cc2n1-c1ccccc1 | 35 | -1 | 3 | 56* | 31 | 32
CCc1noc(C)c1C(=O)N(CC)CC(=O)Nc1cc(Cl)ccc1C | 1 | -11 | 2 | -2 | 3 | 1
O=C1C(Cl)=C(NS(=O)(=O)c2ccc([N+](=O)[O-])cc2)C(=O)c2ccccc21 | 6 | ? | 9 | 23 | 13 | -24
CN1C(=O)c2ccc(Oc3ccccc3)cc2C1=O | -2 | 1 | 7 | -1 | 7 | -9
COc1ccc(C2CC(c3cccc(Cl)c3)=NN2c2ccc(S(N)(=O)=O)cc2)cc1 (stereo not given) | 10 | -4 | -8 | 6 | 54* | -2
O=C1c2ccccc2C(=O)c2c1ncn2-c1ccccc1 | 8 | 61* | -19 | 6 | -2 | -17
COc1cc(C(=O)N/N=C(\C)c2ccccn2)cc(OC)c1OC | 13 | 39 | -3 | -3 | 58* | 27
N#CC(=Nc1cccc(F)c1)C1=C(O)c2ccccc2C1=O | · | · | -83 | -4 | -264 | 5
COc1ccccc1N1CCN(C(=S)Nc2ccc(F)cc2)CC1 | 22 | 1 | 6 | 37 | 5 | 53*
CC(N)c1csc(Nc2ncccn2)n1 (stereo not given) | · | · | 2 | -32 | 31 | -15
COc1ccc(N(C(=O)c2ccco2)S(=O)(=O)c2cc(Cl)c(Cl)cc2Cl)cc1 | 3 | 2 | 3 | 25 | 17 | 54*
O=C(CSc1ccc(Cl)cc1)Nc1cccc(-c2nc3ccccc3[nH]2)c1 | -5 | 1 | 3 | 17 | 51* | -48
CCCCCCC1(C)NC(=O)N(C(C)C(=O)Nc2ccc(N3CCOCC3)cc2)C1=O (stereo not given) | -22 | 3 | -12 | 2 | -8 | -25
O=C(O)COc1ccc2nsnc2c1Cl | -2 | -8 | 15 | -3 | -2 | 18
Cc1ccc(-c2cnc3c(Nc4cccc(OC(F)(F)C(F)F)c4)nccn23)cc1 | · | · | -157 | 4 | -84 | -8
O=C(COc1ncnc2ccc(Br)cc12)Nc1ccc(N2CCOCC2)cc1 | 2 | 5 | 11 | 3 | 3 | -11
C=CCC[C@@H](Cc1ccc(F)cc1)C(=O)OC[C@H](Cc1c[nH]c2ccccc12)NC(=O)[C@@H](CC=C)CC(=O)N[C@H](CO)Cc1ccccc1 | -3 | 15 | 15 | 20 | 5 | 14

From PubChem
